This is a sample that favours compounds with a hit; in the whole collection about 12% have one here.
G9a block = qHTS Assay for Inhibitors of Histone Lysine Methyltransferase G9a | Histone-lysine N-methyltransferase EHMT2 (Homo sapiens), Q96KQ7 | G9a H3K9 monomethylation, AlphaScreen, 2 h | Potency, µM (titrated, usually from 102 µM), inactives show at the highest dose activity, negative = inhibition, actives largely listed as inhibitors | 350,000 tested, 8.8% active | AID 504332, 2011; note: % is set by controls: 0 for no effect and ±100 for the full control effect; nearly all actives have a fitted effect of over 75% in size
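Quantitative HTS format: methyltransferase activity on a biotin-tagged H3K9 peptide is measured by AlphaScreen, using a rabbit anti-monomethyl-H3K9 antibody with streptavidin donor and anti-IgG acceptor beads. Final levels are 20 nM enzyme, 500 nM peptide, 20 uM SAM; 2 h RT.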
JMJD2A Tudor inh = qHTS Assay for Inhibitors of JMJD2A-Tudor Domain. Lysine-specific demethylase 4A (Homo sapiens), O75164. AlphaScreen JMJD2A-Tudor / H3K4me3 peptide binding. Potency, µM (series often up to 114 µM), inactives show at the top dose activity change, negative = inhibition, usual class: inhibitors. 390,000 tested, 4.4% active; note: % is set by controls: 0 for no effect and ±100 for the full control effect; nearly all actives have a fitted effect of over 50% in size
Target sequence (O75164 whole entry, looked up, the tested form may be a part): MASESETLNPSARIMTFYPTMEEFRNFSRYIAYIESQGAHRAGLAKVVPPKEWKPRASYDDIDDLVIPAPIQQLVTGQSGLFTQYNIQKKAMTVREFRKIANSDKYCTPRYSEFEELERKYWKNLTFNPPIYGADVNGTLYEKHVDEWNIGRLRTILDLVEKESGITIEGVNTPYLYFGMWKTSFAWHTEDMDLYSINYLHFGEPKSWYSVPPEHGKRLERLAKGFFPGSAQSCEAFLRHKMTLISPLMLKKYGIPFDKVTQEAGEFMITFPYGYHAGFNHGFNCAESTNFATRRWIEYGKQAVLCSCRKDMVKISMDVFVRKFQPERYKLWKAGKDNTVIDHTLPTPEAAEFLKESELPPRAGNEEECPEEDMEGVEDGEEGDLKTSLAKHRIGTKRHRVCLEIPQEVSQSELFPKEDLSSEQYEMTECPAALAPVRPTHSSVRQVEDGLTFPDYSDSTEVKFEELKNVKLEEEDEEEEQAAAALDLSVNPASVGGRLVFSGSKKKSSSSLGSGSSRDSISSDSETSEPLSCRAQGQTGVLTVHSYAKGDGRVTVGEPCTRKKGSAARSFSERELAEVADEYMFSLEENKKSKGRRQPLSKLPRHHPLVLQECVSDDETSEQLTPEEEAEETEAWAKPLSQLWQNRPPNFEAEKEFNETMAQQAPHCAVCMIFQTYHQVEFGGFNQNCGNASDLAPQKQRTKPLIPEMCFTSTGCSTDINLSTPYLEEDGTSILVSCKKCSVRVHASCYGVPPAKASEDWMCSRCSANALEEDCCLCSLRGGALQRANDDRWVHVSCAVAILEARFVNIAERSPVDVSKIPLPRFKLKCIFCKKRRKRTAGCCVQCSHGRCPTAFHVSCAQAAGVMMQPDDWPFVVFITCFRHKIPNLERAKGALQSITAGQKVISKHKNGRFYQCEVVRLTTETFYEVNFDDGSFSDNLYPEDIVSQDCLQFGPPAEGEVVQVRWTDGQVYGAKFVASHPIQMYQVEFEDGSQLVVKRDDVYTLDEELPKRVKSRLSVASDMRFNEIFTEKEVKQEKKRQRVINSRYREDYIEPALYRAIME
Sfp inh = qHTS Assay for Inhibitors of Bacillus subtilis Sfp phosphopantetheinyl transferase (PPTase) | 4'-phosphopantetheinyl transferase ffp (Bacillus subtilis), Q9F4F7 | Biochemical Sfp PPTase activity, qHTS | Potency, µM, for the others: largest response in the series, negative = inhibition, hits mostly inhibitors | 310,000 tested, 3.5% active | AID 1490, 2009;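 note: the enzyme is Sfp with the accession as filed and its product quenches rhodamine fluorescence; 0% = enzyme reaction without inhibitor and -100% = no enzyme wells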
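Step 1, compound plus 15 nM Sfp-PPTase, 15 min, room temperature. Step 2, add rhodamine-CoA (5 uM) and BHQ-2-YbbR (12.5 uM). Step 3, read 525/598 nm fluorescence at 0 and 30 min.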
BAZ2B inh = qHTS Assay for Inhibitors of BAZ2B; Bromodomain adjacent to zinc finger domain protein 2B (Homo sapiens), Q9UIF8; AlphaScreen BAZ2B-H3K14Ac peptide displacement; Potency, µM (highest dose often 114 µM), inactives show at the top dose activity change, negative = inhibition, actives largely listed as inhibitors; 360,000 tested, 4.4% active; note: % is set by controls: 0 for no effect and ±100 for the full control effect; nearly all actives have a fitted effect of over 60% in size
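BAZ2B 50 nM plus b-H3(5-23)K14Ac 50 nM, PBS pH 7.4/0.01% Tween-20, 30 min RT; compound added (max 110 uM), 30 min RT; streptavidin donor/Ni-chelate acceptor beads 10 ug/mL final, 20 min dark; AlphaScreen read.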
L3MBTL1 inh = qHTS Assay for the Inhibitors of L3MBTL1; AID 485360, 2010; Potency, µM (titrated, usually from 57.1 µM), without a hit: top-dose activity, negative = inhibition, most hits filed as inhibitors; 230,000 tested, 0.66% active; AlphaScreen L3MBTL1–H3K9me1 peptide binding; note: % is set by controls: 0 for no effect and ±100 for the full control effect; nearly all actives have a fitted effect of over 60% in size
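First, the protein-peptide complex forms for 30 min at room temperature (L3MBTL1 50 nM, biotinylated H3K9me1 peptide 75 nM). Next, compounds are pin-transferred and incubated 30 min. Finally, AlphaScreen beads are added and read after 30 min.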
HP1b binding inh = HTS for Inhibitors of HP1-beta Chromodomain Interactions with Methylated Histone Tails. AlphaScreen HP1-beta / biotin-H3K9me3 peptide binding. Potency, µM (series often up to 114 µM), for inactives: at the top dose activity change, negative = inhibition, actives largely listed as inhibitors. Chromobox protein homolog 1 (Homo sapiens), P83916. 390,000 tested, 0.56% active; note: nearly all actives have a fitted effect of over 70% in size
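HP1-beta protein (50 nM final) preincubated 30 min at room temperature with biotinylated H3(1-18)K9me3 peptide (50 nM) in PBS pH 7.4, 0.01% Tween-20, then compound added for 30 min. AlphaScreen streptavidin donor/nickel chelate acceptor beads (10 ug/mL final), 30 min dark, luminescence read.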
Starred values were filed as active, the others as inactive; u = inconclusive; x = not tested or not shown; [ ] = dose if it differs, or a comment. Calls come from the whole dose curve; as a rule, active = well fitted curve in the direction sought with a large enough effect; inconclusive = small, poorly fitted or top-dose-only effect, or another doubt; inactive = no such curve, though single readings can be large; an effect the other way counts as inactive or inconclusive. Potency is the fitted concentration of half-maximal effect.

SMILES	G9a block	JMJD2A Tudor inh	Sfp inh	BAZ2B inh	L3MBTL1 inh	HP1b binding inh
CSc1nc2c(C)c(C)c(C)c(C)c2[nH]1	x	-11%	-4%	0%	1%	19%
Cc1ccc(C(=O)O)cc1Nc1nc2ccccc2n2nnnc12	5%[59 µM]	32µM*	x	u	x	1%
Cc1nc(C)c(C(=O)C2=C(O)C(=O)N(CCCn3ccnc3)C2c2ccc(Cl)cc2)s1 (configuration not stated)	-26%	u	24%	-7%	0%	-1%
CCCC(=O)NC(c1ccccc1Cl)c1ccc2cccnc2c1O (configuration not stated)	41%	-27%	12%	-34%	3%	41%
CCCCNCCOCCSc1ccc(Cl)cc1	8.9µM*	1.4µM*	-10%	u	1%	u
CCCC(=O)Nc1sc2c(c1C(=O)OC)C(C(=O)OC)CC2 (configuration not stated)	-3%[59 µM]	-11%	-7%	9%	-3%	11%
COc1cc(C2C(C(=O)c3cccs3)=C(O)C(=O)N2CCN2CCOCC2)cc(OC)c1OC (configuration not stated)	u	2%	5%	2%	-4%	40%
COc1cccc(CNC(=O)c2ccc(-n3c(C)cc4c3CCC(C)C4)cc2)c1 (configuration not stated)	-10%[59 µM]	-21%	x	-19%	x	25%
CCc1ccccc1OCC(=O)Nc1ccc(N2CCCC2)cc1C	3.2µM*	u	x	u	-18%	7%
COc1ccc(N2CCN(CC(=O)c3ccc(O)c(C)c3O)CC2)cc1	40µM*	u	4%	u	x	-6%[57 µM]
CCCCn1c(=O)[nH]c(=O)c2c1nc(-c1ccc(-c3ccccc3)cc1)n2C	40µM*	-7%	14%	1%	x	49%
NS(=O)(=O)c1ccc(CCNCC(=O)N2CCC(Cc3ccccc3)CC2)cc1	x	-35%[11.4 µM]	u	56µM*	15%	-12%
CN(C)CCCO[C@H]1C([C@H](O)CO)O[C@@H]2OC(C)(C)O[C@@H]21 (some centres not stated)	15%[12.7 µM]	x	x	x	x	x
CCOc1ccccc1N1CCN(Cc2cc3c(cc2[N+](=O)[O-])OCO3)CC1	71µM*	u	-19%	u	-17%	-14%
COc1ccc(Br)cc1CNC(=O)c1cc(=O)[nH]c2ccc(S(=O)(=O)N3CCCCC3)cc12	12%[59 µM]	-8%	x	6%	x	19%
CC(C)(C)NC(=O)CSc1nc(Cc2ccccc2)nc2ccccc12	3%	-10%	16%	7%	1%	36%
CCCOC(=O)N1CCN(/[N+]([O-])=N/Oc2ccc([N+](=O)[O-])cc2[N+](=O)[O-])CC1	x	u	-12%	x	x	3%
CC/C(O)=C1\C(=O)CCCC1=NCCc1c(C)[nH]c2ccc(C)cc12	-43%	-7%[11.4 µM]	7%	u	x	-24%
C#CCOCCOCCOCCNc1nc(N2CCN(C(=O)C(Cc3ccc(O)cc3)n3cc(C(N)C(C)CC)nn3)CC2)nc(N2CCN(C(=O)C(Cc3ccc(O)cc3)n3cc(C(N)C(C)CC)nn3)CC2)n1 (configuration not stated)	u	35µM*	-3%	50µM*	u	36%
CCC(=O)Nc1cc(SCCO)cc([N+](=O)[O-])c1	16%	-6%	8%	-26%	9%	27%
O=C1CC(c2ccco2)CC2=C1C(c1ccccc1)n1nc(C(F)(F)F)nc1N2 (configuration not stated)	u	-19%	10µM*	-19%	-16%	-1%
COc1ccc(C/C(C)=N/NS(=O)(=O)c2ccc(Br)cc2)cc1	25µM*	-17%	-18%	3%	x	30%
CN(C)Cc1cc(O)c(CN(C)C)cc1O	1.4µM*	0.79µM*	25µM*	22µM*	3.2µM*	u
CCCn1c(CCC(=O)O)ccc1-c1cccs1	u	-26%	25µM*	u	14%	16%
CN(C)c1ccc(/C=C/C=C2/SC(=S)N(c3ccccc3)C2=O)cc1	u	5.6µM*	-19%	u	4.5µM*	-92%
SMILES	G9a block	JMJD2A Tudor inh	Sfp inh	BAZ2B inh	L3MBTL1 inh	HP1b binding inh
COc1cccc(CSc2nc3n(n2)C(CC(C)C)C(C(=O)Nc2ccccc2OC)=C(C)N3)c1 (configuration not stated)	-1%[59 µM]	-22%	x	-13%	x	2%
COc1cc(OC)cc(-c2sc3ccc(OC)cc3c2C#CCCO)c1	-2%[0.501 µM]	-30%	x	u	0%	43%
COc1ccc(-c2cc(C(F)(F)F)nc(SCCC(=O)Nc3ccc(O)cc3)n2)cc1	3%[59 µM]	-12%	x	1%	x	15%
CC1=[N+](C)c2ccc3ccccc3c2C1(C)C	8.9µM*	u	u	50µM*	-14%	-5%
CCOCCCn1c(=S)[nH]c2cc(C(=O)N3CCN(C)CC3)ccc2c1=O	u	22µM*	-25%	u	2%	15%
COc1cccc(CNC(=O)CNS(=O)(=O)c2ccc3nc(C)sc3c2)c1	-6%[59 µM]	-11%	x	8%	x	56%
